Rows were chosen to be rich in hits. Some 28% of all compounds tested hit in one or more screens of this group.
CYP2C9 inh: blocks human cytochrome P450 2C9; P11712; CYP2C9 Supersomes, luciferin-H conversion, luminescence; inhibition, % at 5 µM; 96,000 compounds, 20% hits; AID 777;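 active = blocking of liver enzyme CYP2C9 beyond about 50% at 5 µM, limit read from the data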
CYP2C9 act: CYP2C9 (human) activation; activation factor at 5 µM; 96,000 compounds, 1.4% hits; recombinant CYP2C9, luciferin-H conversion, luminescence; active compounds read high; factor 1 = untreated enzyme, 0 = blocked;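 active = activation factor of 2 or more for CYP2C9 at a 5 µM dose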;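 also: 0 = sulfaphenazole-blocked wells and 1 = vehicle-only wells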
CYP2C19 activ: activators of human cytochrome P450 2C19; recombinant CYP2C19, luciferin-H EGE luminescence; active compounds read high; 0 = fully inhibited enzyme, 1 = untreated enzyme; activation factor at 5 µM; 96,000 tested, under 10 active;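 active = activation factor of at least 2 at 5 µM in the primary screen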;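 also: 0 = wells with 2.5 mM tranylcypromine and 1 = vehicle-only wells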
Target sequence (P33261 whole entry, looked up): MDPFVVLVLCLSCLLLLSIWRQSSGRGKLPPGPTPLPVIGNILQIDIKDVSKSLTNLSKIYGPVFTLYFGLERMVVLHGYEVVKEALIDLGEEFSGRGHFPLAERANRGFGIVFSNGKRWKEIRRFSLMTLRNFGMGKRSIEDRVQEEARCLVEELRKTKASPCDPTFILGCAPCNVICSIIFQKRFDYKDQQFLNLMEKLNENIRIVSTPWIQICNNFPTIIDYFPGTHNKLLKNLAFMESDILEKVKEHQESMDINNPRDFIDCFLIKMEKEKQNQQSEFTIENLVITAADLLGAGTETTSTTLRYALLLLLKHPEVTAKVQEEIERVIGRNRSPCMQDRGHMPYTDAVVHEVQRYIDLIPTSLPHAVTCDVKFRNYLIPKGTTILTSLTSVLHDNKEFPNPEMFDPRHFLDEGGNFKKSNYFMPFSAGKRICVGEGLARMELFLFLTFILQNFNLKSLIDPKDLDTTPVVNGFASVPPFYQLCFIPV
CYP2C19 inh: blocks human cytochrome P450 2C19; CYP2C19 Supersomes, luciferin-H EGE luminescence, 30 min; inhibition, % at 5 µM; 96,000 compounds, 21% hits; AID 778;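 active = CYP2C19 inhibition above a set limit at 5 µM in the primary screen, cut at about 50% in these data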;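 also: plate controls were negative control wells for no effect and 2.5 mM tranylcypromine positive control for full effect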
D1 allo mod: allosteric modulators of human D1 dopamine receptor | P21728 | HEK293 D1, CRE-luciferase, dopamine EC30 potentiation; actives deviate in either direction | B-score at 10 µM | 58,000 compounds, 5.9% hits | AID 641;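 active = luminescence count or its row- and column-corrected plate score outside the 99.7% band of the plate's sample wells, on either side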
DAT uptake mod: changed human dopamine transporter uptake under cocaine IC80; AID 449768; 110,000 compounds, 1.3% hits; B-score at 10 µM; LLC-PK1 hDAT cells, [14C]-dopamine uptake with cocaine IC80; actives deviate in either direction; Q01959;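 active = Z score or B-score, a plate-position-corrected score, falls beyond the plate's 99.7% confidence bounds, in either direction; inactive = both scores lie inside the 99.7% bounds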;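 also: scored against the spread of the other compound wells on the same plate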
* = called active by the depositor; x = no result shown.

SMILES	CYP2C9 inh	CYP2C9 act	CYP2C19 activ	CYP2C19 inh	D1 allo mod	DAT uptake mod
Cc1ccc(SCC(=O)NC(C)(C)C)cc1	12.9	0.9	0.8	15.6	x	-0.739
CCCCn1c(SCC(=O)Nc2cc(C)on2)nc2ccccc2c1=O	9.7	0.9	0.8	18.1	-0.18	-0.634
COc1ccc(C(=O)NCC(=O)NCC2COc3ccccc3O2)cc1 (stereo not drawn)	42.6	0.6	0.6	43.7	x	-0.621
Cc1cc(C)n(C(=O)CNC(=O)COc2ccccc2)n1	-99.9	2*	0.9	12.7	-0.659	-1.49
COc1ccc(CN(CCCN2CCOCC2)C(=O)Nc2cccc(Cl)c2)cc1OC	97.1*	0	0.2	80.0*	x	2
O=c1c2sc3nc(N4CCOCC4)c4c(c3c2ncn1CCc1ccccc1)CCCC4	60.6*	0.4	0.5	52.5*	x	x
Cc1cc(C)nc(/N=C(/NC(=O)Nc2cccc(Cl)c2)Nc2ccccc2)n1	20.5	0.8	1	4.4	x	-1.19
O=C(Oc1ccc(OC(=O)N2CCCCC2)cc1)c1ccccc1	-24.9	1.2	0.7	34.7	-0.462	2
CC1=C(c2ccc(C)cc2)S(=O)(=O)N(CC(=O)O)C1=O	82.0*	0.2	1.1	-6.7	-0.991	-0.645
Cc1cc(=S)[nH]c2c(C)cccc12	-66.7	1.7	0.8	18.2	x	0.158
Cn1cccc1-c1nc2ccc(NC(=O)c3ccccc3)cc2[nH]1	68.0*	0.3	0.2	78.5*	-0.915	1.6
O=C(CSc1nnnn1C1CCCCC1)Nc1nc2c(s1)CCCC2	34.0	0.7	0.2	78.4*	-0.966	-0.47
CCn1c(CSc2nc3ccccc3s2)nnc1SCC(=O)NCC(=O)OC	24.6	0.8	0.8	24.9	x	-0.616
COc1ccc(N(CC(=O)N2CCc3ccccc3C2)S(C)(=O)=O)cc1OC	-6.3	1.1	0.8	16.5	x	-1.38
COc1cccc2cc(C(C)N(CCCN3CCOCC3)C(=O)Nc3ccccc3)oc12 (stereo not drawn)	31.6	0.7	0.9	12.0	-0.616	-0.423
COC(=O)c1ccc2c(=O)n(C3CCCCC3)c(SCC#N)nc2c1	-9.1	1.1	1.1	-5.8	1.69	-0.0606
Cc1ccc(NC(=O)CCCCCC2NC(=O)NC2C)cc1 (stereo not drawn)	-48.4	1.5	0.4	60.6*	0.129	0.025
OCCN(Cc1ccccc1)Cc1ccc(C(F)(F)F)cc1	50.3*	0.5	0	95.4*	x	0.245
COc1ccc(CCNC(=O)CC2Oc3ccc(Cl)cc3NC2=O)cc1OC (stereo not drawn)	-50.7	1.5	0.4	58.8*	2.59	-0.757
O=C(CSc1n[nH]c(-c2ccccc2)n1)c1ccccc1	24.7	0.8	0.5	46.6	1.35	-0.133
N#Cc1c(N2C(=O)C3C4C=CC(C4)C3C2=O)sc2c1CCC2 (stereo not drawn)	29.7	0.7	0.4	63.8*	1.38	-0.197
O=C(Nc1cccc(Cl)c1)N(CCN1CCOCC1)Cc1cccc(Cl)c1	94.3*	0.1	0.2	84.6*	0.768	0.0145
CCOc1ccccc1Oc1coc2cc(O)ccc2c1=O	-211.0	3.1*	0.7	29.7	-0.211	-0.00303
COc1ccc2oc(C(=O)C3CC3)c(NC(=O)CCCN3C(=O)c4ccccc4C3=O)c2c1	x	x	x	x	0.189	x
CCc1nnc(NS(=O)(=O)c2ccc(NC(=S)NC(=O)/C=C/c3ccc(C(C)C)cc3)cc2)s1	76.6*	0.2	0.8	22.0	x	1.51
SMILES	CYP2C9 inh	CYP2C9 act	CYP2C19 activ	CYP2C19 inh	D1 allo mod	DAT uptake mod
Cc1cc(C)c2[nH]c(=O)c(CN(CC3CCCO3)C(=O)c3cnccn3)cc2c1 (stereo not drawn)	28.6	0.7	0.9	6.1	-0.43	2.53*
COc1cc(OC)c(OC)cc1/C=N/N(C)c1ccccc1	70.2*	0.3	0.7	32.6	x	1
COC(=O)COc1ccc(Oc2cc(C)nc(SC)n2)nn1	-4.3	1	1	-1.2	0.0693	1.32
Cc1cccc(N2CCCC2=Nc2ccc(Br)cc2C#N)c1	6.5	0.9	1	2.3	x	0.00195
CC(C)C(c1nnnn1Cc1ccccc1)N1CCN(Cc2ccco2)CC1 (stereo not drawn)	20.3	0.8	0.9	9.4	-0.0166	-0.0196
CC(C)OC(=O)c1c(NC(=O)c2cccs2)sc2c1CCCC2	73.9*	0.3	1	-3.6	x	0.235
CCC(=O)Oc1ccc(/C(CC)=C(\CC)c2ccc(OC(=O)CC)cc2)cc1	x	x	x	x	0.828	-0.153
NC(=O)CC(NSc1ccccc1[N+](=O)[O-])C(=O)O (stereo not drawn)	x	x	x	x	x	-1.95
CCS(=O)(=O)Nc1c(C)n(C)n(-c2ccccc2)c1=O	9.0	0.9	0.9	11.5	x	-0.417
COc1ccc(C2/C=C\CN(C(=O)c3ccc(C)cc3)[C@H](Cc3ccccc3)C(=O)N2Cc2ccc(F)cc2)cc1 (stereo partly drawn)	x	x	x	x	x	0.469
COC(=O)c1cc(NC(=O)Nc2ccccc2OC)cc(C(=O)OC)c1	17.7	0.8	0.9	14.2	x	-1.69
COc1ccccc1C(=O)Nc1nc(-c2ccc(S(=O)(=O)N3CCOCC3)cc2)cs1	47.4	0.5	0.7	33.5	x	0.903
O=C(CSc1nc(-c2cccs2)cc(C(F)(F)F)n1)NCc1ccco1	79.2*	0.2	0.4	61.7*	0.212	-0.17
COc1ccc(CCNC(=O)CSc2nc3cc(Cl)ccc3o2)cc1OC	65.9*	0.3	0.8	24.8	x	-1
Cc1ccc(-c2cc(-c3ccccc3)c(C#N)c(N)n2)o1	7.3	0.9	0.7	32.6	-0.726	-0.559
OCCN(Cc1ccccc1)Cc1cccc(C(F)(F)F)c1	19.7	0.8	0.3	73.1*	0.172	0.761
Clc1ccccc1-c1nn2c(-c3ccccn3)nnc2s1	13.6	0.9	0.4	59.6*	x	-0.211
COc1ccc(CCNC(=O)CSc2nnc(CNC(=O)c3ccccc3F)o2)cc1OC	15.0	0.8	0.9	6.2	0.55	0.228
CON/C=C(\C=Nc1ccc(F)cc1)c1ncc(C(F)(F)F)cc1Cl	21.1	0.8	1.1	-14.6	x	-0.243
CC1=C(C(=O)NCCCOC(C)C)C2(CCC(C)CC2)OC1=O (stereo not drawn)	13.6	0.9	0.4	63.8*	-0.0158	0.223
Cc1ccc2c(c1)c(C)c(C)n2CC(O)CN1CCCCC1C (stereo not drawn)	5.4	0.9	0.3	74.6*	-0.721	-1.25
CCNC(=O)C1CC(=O)OC12CCCCC2 (stereo not drawn)	0.1	1	0.7	31.3	x	x
CCOc1ccc(-c2csc(N)c2C(=O)OC)cc1	70.6*	0.3	0.3	65.6*	x	1.2

Compound activity as filed in PubChem.
